# According to PubChem BioAssay AID1117359 (Southern Research Institute, 2015):
# The campaign covered roughly 1,500 compounds. About 460 (31%) were called active. Only a sample is shown. Entries with a potency or affinity are not part of this list. Unmarked numbers belong to inactive results.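 How the source made its calls: active means viability at or below 80% at any tested concentration, marking the compound as toxic; inactive means the rest.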
# Test: viability loss in THP-1 monocytes – THP-1 cells, cytotoxicity control for Vif-APOBEC3G degradation inhibitor project, dose response (AID 1117359)
# Details: THP-1 viability, CellTiter-Glo luminescence, 72 h; series mostly up to 40 µM; viability: at the top concentration
row,SMILES,viability [%]
1,O=[N+]([O-])c1cc2oc3c(c2c(C=NCc2ccncc2)c1O)CCCC3,110
2,COc1cc2c3c(c1OC)C1(C=CC(=O)C=C1)CC3N(C(=O)CCC(=O)O)CC2 (stereo unspecified),103
3,O=C(CCCCl)Nc1nc(-c2ccc3c(c2)OCCO3)cs1,98.4
4,COc1ccc(O)c(N)c1,99.5
5,COc1ccc(OC)c(N/C(C)=C/C(=O)c2ccc(C)o2)c1,89.8
6,Oc1ccc(-c2cn3c(n2)SCC3)cc1O,97.9
7,CCCCCC#CCC#CCC#CCC#CCCCC(=O)O,83
8,CC(=O)Nc1cccc(-c2cc(-c3c(Cl)cccc3Cl)no2)c1,95.7
9,COc1ccc(NC(=O)/C=C/c2ccc(S(=O)(=O)N3CCOCC3)cc2)cc1,97.8
10,Cc1cc(-c2n[nH]c(=S)n2/N=C/C=C/c2ccco2)n[nH]1,108
11,COc1ccc(C)cc1NC(=O)COC(=O)CCC(=O)c1cccs1,106
12,N#Cc1ccccc1CN1C(=O)S/C(=C/c2cccn2-c2ccc(C(=O)O)cc2)C1=O,109
13,O=C(NCC(c1ccco1)N1CCCC1)c1cccc(S(=O)(=O)N2CCCCC2)c1 (stereo unspecified),89.7
14,COc1cc(C(C2C(=O)CC(C)(C)CC2=O)C2C(=O)CC(C)(C)CC2=O)cc(OC)c1OC,96
15,COCCNC(=O)Nc1ccc2nc(-c3ccco3)c(-c3ccco3)nc2c1,114
16,O=C(NC1CC1)c1cc(-c2ccco2)nc2ccccc12,87.3
17,CC(C)CN(C(=O)CN1CCN(S(=O)(=O)c2ccccc2)CC1)c1c(N)n(CC(C)C)c(=O)[nH]c1=O,118
18,COC(=O)[C@@]1(Cc2ccc(OC)cc2)[C@H]2c3cc(C(=O)N(C)C)n(C[C@H](O)CO)c3C[C@H]2CN1C(=O)c1ccccc1,83.2
19,Cc1nc(C)c(C(=O)Nc2nc3c(C)cccc3s2)o1,92.6
20,O=C(Nc1nnc(C2CC2)s1)c1ccc(S(=O)(=O)c2ccccc2)cc1,94.8
21,S=c1[nH]nc(COc2ccc(Cl)cc2)o1,103
22,CCCCCCNS(=O)(=O)c1ccccc1Br,87
23,Clc1ncnc2scc(-c3ccccc3)c12,84.7
24,Nc1ccc(S(=O)(=O)c2cc(O)c3ccccc3c2O)cc1,89.9

row,SMILES,viability [%]
1,CCOC(=O)/C(C#N)=C/c1c(OCC)n(CC)c2ccccc12,91.8
2,COc1ccc(CCN2C(=O)CC(Nc3ccc(N4CCOCC4)cc3)C2=O)cc1OC (stereo unspecified),96.4
3,O=C1CCC(CCC(=O)N2CCCC(C(=O)c3ccc4c5c(cccc35)CC4)C2)=NN1 (stereo unspecified),81.3
4,Nc1cc(N)c(OCC(F)(F)F)cc1OCC(F)(F)F,98.8
5,CC(=O)c1ccc2c(c1)C1C=CCC1C(c1ccncc1)N2 (stereo unspecified),86.5
6,Cc1cccc(Cc2nnc(CCC(=O)N(C)C3CCOC3)o2)c1 (stereo unspecified),95.4
7,CCCCn1c(N)c(N(CCC(C)C)C(=O)C2=NN(c3cc(C)ccc3C)C(=O)CC2)c(=O)[nH]c1=O,89.7
8,CNc1ccc(Br)cc(C(=O)/C=C/c2cc(OC)ccc2OC)c1=O,82.2
9,COc1ccccc1NS(=O)(=O)c1cccs1,92.4
10,CN(C)S(=O)(=O)c1cccc(NC(=S)N/N=C/c2ccc(O)c(O)c2O)c1,92.7
11,Cc1ccc(C=C2C(Cl)=C(Cl)C(Cl)=C2Cl)cc1,91
12,COC(=O)COc1ccc(S(=O)(=O)Nc2ccc(C(N)=O)cc2)cc1C,97.2
13,O=C1CSC(c2cccnc2)N1Cc1cccnc1 (stereo unspecified),109
14,Cc1cc(C)c(C(=O)/C=C/c2ccco2)c(=O)[nH]1,88.5
15,N#CC(C#N)=Cc1cccn1-c1ccc(C(=O)O)cc1,101
16,CCOC(=O)CN(C(=O)CSc1nnc(COc2ccc(OC)cc2)n1CC)c1ccccc1,87.8
17,O=C(O)CCCNc1cc(N2CCC3(CC2)OCCO3)c2noc3c2c1C(=O)c1ccccc1-3,89.7
18,Cc1ccc(NC(=O)CSc2nc(CSc3ccc(C)cc3)cc(=O)[nH]2)cc1,103
19,COc1ccc(N(CC(=O)NCCC2=CCCCC2)S(=O)(=O)c2ccccc2)cc1,83.4
20,COc1cc([N+](=O)[O-])c(N2CCOCC2)c([N+](=O)[O-])c1OC,87
21,CC(C)C1Nc2ccc(C(=O)O)cc2C2C=CCC21 (stereo unspecified),87.3
22,O=C1NN(c2ccc(Cl)cc2)C(=O)/C1=C\c1ccc(-c2cccc(C(=O)O)c2)o1,97.9
23,Fc1cc(F)cc(NC(=S)NCCCN2CCOCC2)c1,106
24,CC(C)OP(=O)(OC(C)C)C(O)c1ccc(N(C)C)cc1 (stereo unspecified),111

row,SMILES,viability [%]
1,Cc1ccc(Oc2ccc(/C=N/O)cn2)cc1,89.2
2,CCOC(=O)C(C#N)(Cc1ccc2ccccc2n1)Cc1ccc2ccccc2n1,83.9
3,O=C(CCl)N1N=C(c2ccco2)CC1c1ccco1 (stereo unspecified),108
4,Cc1cccc(NC(=O)CNC(=O)c2cccc(-n3cccc3)c2)c1C,95.8
5,C/C(N)=C(/C#N)C(=O)CSc1nnc(Nc2c(C)cccc2C)s1,92.9
6,O=C(O)CCCCC1SCC2NC(=O)NC21 (stereo unspecified),118
7,CN(C(=O)CSc1ncnc2sccc12)C1CCCCC1,93.3
8,O=C1/C(=C/C=C/c2ccco2)SC(=S)N1c1ccc(O)cc1,83.6
9,O=C(O)CC(C(=O)O)N1C(=O)/C(=C/C=C/c2ccco2)SC1=S (stereo unspecified),97.4
10,CC(C)(C)C1CCC(OC(=O)C[N+]2(C)CCCCC2)CC1 (stereo unspecified),82.8
11,CCOc1ccccc1C(=S)NC1CCCCC1,101
12,Cc1nn(CC(=O)NC2CC2)c(C)c1S(=O)(=O)N(C)C,102
13,CC(C)(C)c1cc(N/C=C\c2nnnn2-c2ccc(Br)cc2)no1,102
14,CC1CCN(Cc2c(O)ccc3c2O/C(=C\c2ccco2)C3=O)CC1,85.3
15,CCCSC1=N/C(=C\c2ccc([N+](=O)[O-])o2)C(=O)S1,98.9
16,O=C1OC(c2ccc(F)cc2)=C/C1=C\c1ccc([N+](=O)[O-])o1,88
17,CCOc1ccc(NC(=O)C2CCCN(S(=O)(=O)c3c(C)n[nH]c3C)C2)cc1 (stereo unspecified),102
18,Cc1ccc(C)c(/C(O)=C2/C(=O)C(=O)N(CCN3CCOCC3)C2c2ccco2)c1 (stereo unspecified),99.1
19,CNc1ccc(Br)cc(C(=O)/C=C/c2ccc(OC)cc2OC)c1=O,98.3
20,CC(=O)c1c(C)[nH]c(C(=O)OCC(=O)C(C)(C)C)c1C,92.6
21,COC(=O)c1sccc1NC(=O)CC1C(=O)NCCN1C(=O)Nc1ccccc1 (stereo unspecified),101
22,COc1ccc(NC(=O)O/N=C/c2ccccc2Cl)cc1,102
23,N#C/C(=C/c1ccc(Br)o1)C(N)=S,85.2
